Some test systems named below: ERN1; FER; FES; FGFR1; FGFR2; FGFR3(G697C).
Conditions in all cases: Compound Concentration (nM):1000
Another assay deals with T1, ERK4.
T1 construct: gene MAPK4

Another assay deals with T2, ERK5.
T2 construct: gene MAPK7

The test system of a further assay is T3, ERK8.
T3 construct: gene MAPK15

A further assay deals with T4, FAK.
T4 construct: gene PTK2
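Also: KINOMEscan scanMAX binding as percent activity remaining versus control; lower means stronger binding.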

Take `COC(=O)Nc1nc2ccc(Oc3ccc(NC(=O)Nc4cc(C(F)(F)F)ccc4F)cc3)cc2s1.Cl` [GW693917A]: the “Percent Control” value was 95% in the assay with ERK4; 100% in the assay on ERK5; 8.5% with ERK8; 56% in the assay with ERN1; 92% with FAK; 100% with FER. The “Percent Control” value was 88% in the assay on FES, 51% in the assay on FGFR1, 30% with FGFR2 and 59% in the assay with FGFR3(G697C).
As to `Cl.O=C(Nc1ccc(Oc2ccc3[nH]c(NC(=O)c4ccccc4)nc3c2)cc1)Nc1cc(C(F)(F)F)ccc1F` [GW709042A], the “Percent Control” value was determined as 91% with ERK4; 94% with ERK5; 64% in the assay with ERK8; 100% with ERN1; 100% in the assay on FAK; 77% with FER. Moreover, the “Percent Control” value in the assay with FES is 94%; in the assay with FGFR1, 76%; with FGFR2 it was 68%; with FGFR3(G697C), 100%.
For `COc1ccc2cc(-c3c(-c4ccncc4)nc(-c4ccc(S(C)(=O)=O)cc4C)n3C)ccc2c1` [SB-633825], the “Percent Control” value in the assay with ERK4 is 74%; with ERK5, 89%; with ERK8 it was 100%; in the assay on ERN1, 74%; in the assay on FAK, 85%; with FER, 77%. For the same compound, the “Percent Control” value in the assay on FES is 81%; with FGFR1, 73%; with FGFR2, 73%; in the assay on FGFR3(G697C), 86%.
For the compound `CC1=C(C(=O)Nc2ccc3[nH]ncc3c2)C(c2ccc(Cl)c(Cl)c2)CC(=O)N1` (centres unmarked) [GSK299115A], the “Percent Control” value with ERK4 was 100%; with ERK5, 100%; with ERK8 it was 90%; with ERN1 it was 80%; in the assay on FAK it was 100%; with FER, 97%. Also, the “Percent Control” value with FES was 96%; in the assay on FGFR1, 90%; in the assay with FGFR2, 73%; in the assay on FGFR3(G697C), 94%.
As for `C/C(Nc1ccc(S(N)(=O)=O)cc1)=C1/C(=O)Nc2ccccc21` [GW335962X], the “Percent Control” value in the assay on ERK4 was 100%; with ERK5, 100%; in the assay with ERK8 it was 100%; in the assay with ERN1 it was 88%; in the assay on FAK, 93%; with FER it was 88%. The “Percent Control” value with FES was 84%; in the assay on FGFR1, 86%; in the assay on FGFR2, 93%; in the assay with FGFR3(G697C), 100%.
Take `CCS(=O)(=O)c1ccc(OC)c(Nc2ncc(-c3cccc(F)c3)o2)c1` [GW621970X]: the “Percent Control” value with ERK4, in the assay with ERK5, with ERK8, in the assay with ERN1, in the assay on FAK and in the assay with FER was 100% throughout. The “Percent Control” value with FES is 100%; in the assay on FGFR1 it was 25%; in the assay on FGFR2, 22%; in the assay with FGFR3(G697C) it was 7.2%.
For `CCS(=O)(=O)c1ccc(OC)c(Nc2ncc(-c3cccc(OC)c3)o2)c1` [GW580509X], the “Percent Control” value with ERK4 turned out to be 100%; with ERK5, 100%; in the assay with ERK8, 100%; in the assay with ERN1, 76%; with FAK, 100%; in the assay on FER, 100%. For the same compound, the “Percent Control” value in the assay with FES was 100%; with FGFR1 it was 39%; in the assay on FGFR2, 58%; with FGFR3(G697C) it was 31%.
In the case of `NS(=O)(=O)c1ccc(N/N=C2\C(=O)Nc3ccc(C(=O)NCCc4c[nH]cn4)cc32)cc1` [GW300660X], the “Percent Control” value with ERK4 was 100%; in the assay with ERK5, 100%; in the assay with ERK8, 18%; in the assay on ERN1, 82%; with FAK, 100%; in the assay with FER, 100%. Moreover, the “Percent Control” value in the assay with FES, with FGFR1, in the assay with FGFR2 and in the assay on FGFR3(G697C) was 100% each time.
Consider `CN(C)c1cc2c(Nc3ccc4c(cnn4Cc4ccccc4)c3)ncnc2cn1` [GW282974X], for which the “Percent Control” value in the assay with ERK4 is 100%; in the assay on ERK5, 100%; in the assay with ERK8, 87%; in the assay with ERN1 it was 52%; with FAK it was 85%; in the assay on FER, 100%. Also, the “Percent Control” value in the assay with FES was 81%; in the assay on FGFR1 it was 97%; with FGFR2, 97%; in the assay on FGFR3(G697C), 93%.
`NS(=O)(=O)c1ccc(N/N=C2\C(=O)Nc3ccc(Cl)cc32)cc1` [GW280670X]: the “Percent Control” value in the assay with ERK4 was 100%; in the assay on ERK5, 100%; with ERK8, 59%; in the assay with ERN1, 100%; in the assay with FAK, 100%; in the assay with FER, 90%. The “Percent Control” value with FES, in the assay on FGFR1, with FGFR2 and with FGFR3(G697C) was 100% throughout.
Regarding `O=C(Nc1n[nH]c2nc(-c3ccc(O)cc3)c(Br)cc12)C1CC1` [SB-725317], the “Percent Control” value in the assay with ERK4 is listed as 100%; with ERK5, 2.4%; in the assay on ERK8 it was 27%; with ERN1, 93%; in the assay on FAK it was 100%; in the assay with FER it was 100%. Besides, the “Percent Control” value in the assay with FES, with FGFR1, in the assay with FGFR2 and in the assay with FGFR3(G697C) was 100% in each case.
Take `COc1cc2ncn(-c3cc(O[C@H](C)c4ccccc4Cl)c(C(N)=O)s3)c2cc1OC` [GSK237701A]: the “Percent Control” value in the assay with ERK4 was determined as 100%; in the assay with ERK5, 100%; in the assay with ERK8 it was 84%; in the assay on ERN1, 88%; in the assay on FAK, 100%; in the assay with FER it was 100%. In addition, the “Percent Control” value with FES is 95%; in the assay with FGFR1, 65%; in the assay on FGFR2 it was 58%; with FGFR3(G697C), 63%.
On to `Cl.O=C(Nc1ccc(Oc2ccc3[nH]c(NC(=O)c4ccco4)nc3c2)cc1)Nc1cc(C(F)(F)F)ccc1F` [GW683134A], for which the “Percent Control” value amounted to 100% in the assay with ERK4; 100% in the assay with ERK5; 34% in the assay on ERK8; 89% in the assay on ERN1; 100% with FAK; 92% in the assay on FER. For the same compound, the “Percent Control” value in the assay with FES is 100%; in the assay with FGFR1 it was 64%; in the assay on FGFR2, 36%; with FGFR3(G697C), 69%.
With `Nc1ncnc2occ(-c3ccc(NC(=O)Nc4cc(C(F)(F)F)ccc4F)cc3)c12` [GW770249X], the “Percent Control” value turned out to be 100% with ERK4; 100% with ERK5; 2.4% in the assay with ERK8; 88% in the assay on ERN1; 9.7% with FAK; 87% in the assay on FER. Besides, the “Percent Control” value in the assay on FES is 100%; in the assay with FGFR1 it was 32%; in the assay on FGFR2, 31%; in the assay with FGFR3(G697C), 78%.
On to `Cl.O=S1CCN(Cc2ccc(-c3ccc4ncnc(Nc5ccc(OCc6ccccc6)c(F)c5)c4c3)o2)CC1` [GW576924A], for which the “Percent Control” value in the assay on ERK4, in the assay with ERK5, in the assay with ERK8, with ERN1, in the assay with FAK and in the assay on FER was 100% in each case. Further, the “Percent Control” value with FES, with FGFR1, in the assay on FGFR2 and in the assay on FGFR3(G697C) was 100% throughout.
Turning to `COc1cc(N2CCN(C(C)C)CC2)ccc1Nc1nc(Nc2ccc(F)cc2C(=O)NC[C@@H](O)CO)c2cc[nH]c2n1` [GSK1392956A], the “Percent Control” value in the assay with ERK4 turned out to be 100%; in the assay with ERK5, 99%; in the assay with ERK8, 100%; with ERN1, 43%; in the assay with FAK, 4.5%; in the assay with FER it was 43%. The “Percent Control” value in the assay on FES was 58%; with FGFR1, 100%; with FGFR2 it was 97%; in the assay on FGFR3(G697C) it was 98%.
Consider `CN1CCN(C(=O)c2ccc(NC(=O)Nc3ccc(N(C)c4ccnc(Nc5ccc(CS(C)(=O)=O)cc5)n4)cc3)cc2)CC1.Cl` [GW830263A], for which the “Percent Control” value in the assay on ERK4 was 100%; in the assay with ERK5, 100%; in the assay with ERK8 it was 25%; with ERN1 it was 25%; in the assay on FAK, 36%; in the assay with FER, 46%. Besides, the “Percent Control” value is 67% in the assay with FES, 100% in the assay on FGFR1, 99% in the assay with FGFR2 and 100% in the assay with FGFR3(G697C).
As to `CC(C)COC(=O)c1ccc2c(c1)/C(=C/Nc1ccc(S(N)(=O)=O)cc1)C(=O)N2` [GW416981X], the “Percent Control” value with ERK4 is 100%; in the assay on ERK5, 100%; in the assay with ERK8, 1.8%; in the assay with ERN1 it was 100%; with FAK, 100%; in the assay with FER, 100%. The “Percent Control” value in the assay with FES, in the assay with FGFR1, in the assay on FGFR2 and in the assay on FGFR3(G697C) was 100% each time.
With `O=C1Nc2ccc(C(=O)c3ccco3)cc2C1=Cc1cc(Cl)c(O)c(Cl)c1` [GW406108X], the “Percent Control” value with ERK4 turned out to be 100%; in the assay with ERK5, 100%; in the assay with ERK8, 100%; in the assay with ERN1, 66%; in the assay with FAK, 100%; in the assay with FER, 100%. In addition, the “Percent Control” value in the assay with FES was 99%; with FGFR1, 100%; in the assay on FGFR2 it was 75%; in the assay on FGFR3(G697C) it was 100%.
Consider `NS(=O)(=O)c1ccc(N/N=C2\C(=O)Nc3ccc(C(=O)NCc4ccncc4)cc32)cc1` [GW300657X], for which the “Percent Control” value is reported as 100% with ERK4; 39% with ERK5; 4% in the assay with ERK8; 57% with ERN1; 86% with FAK; 100% in the assay on FER. Moreover, the “Percent Control” value in the assay on FES was 100%; in the assay with FGFR1, 91%; in the assay on FGFR2, 80%; with FGFR3(G697C), 100%.

The values are drawn from PMC7826789 (International Journal of Molecular Sciences, 2021).
